Experimental data published in PubChem BioAssay (NCATS).
Results filed as inconclusive are left out. Calls of active or inactive are those of the source. Calls come from the whole dose curve; as a rule, active = well fitted cell-killing curve with a large enough effect; inconclusive = small, poorly fitted or top-dose-only effect, or effect the other way; inactive = no such curve, though single readings can be large or run the other way. Non-standard residues stand in square brackets, D forms with d. Residues, ends and D or L forms follow the SMILES beside them. *: point of attachment. Nva = CCC[C@H](N)C(=O)O; Cbz = O=C(OCc1ccccc1)*

test: Quantitative High-Throughput drug screen in 47 multiple myeloma cell lines against the NCATS MIPE library collection: LP1_DSMZ cell viability assay (AID 1918982); conditions: LP1 myeloma viability, CellTiter-Glo ATP luminescence, 48 h; series mostly up to 45.8 µM; viability (% of control): at the top concentration; note: nearly all actives have a fitted effect of over 35% in size
From the text: PI: Beverly A. Mock Ph.D.
Laboratory of Cancer Biology and Genetics,
Center for Cancer Research, National Cancer Institute,
National Institute of Health, Bethesda, Maryland
Drug resistance and disease progression are common in multiple myeloma (MM) patients, underscoring the need for new therapeutic combinations. […] We hypothesized that effective combinations would reduce MYC expression and enhance p16 activity. […] These preclinical data identify potentially useful drug combinations for evaluation in drug-resistant MM and reveal potential mechanisms of combined drug sensitivity.
Described herein is the primary MIPE qHTS used to cherrypick compounds. Validated compounds were then further tested for potential synergistic activiy.
[1] Peat TJ, Gaikwad SM, Dubois W, Gyabaah-Kessie N, Zhang S, Gorjifard S, Phyo Z, Andres M, Hughitt VK, Simpson RM, Miller MA, Girvin AT, Taylor A, Williams D, D'Antonio N, Zhang Y, Rajagopalan A, Flietner E, Wilson K, Zhang X, Shinn P, Klumpp-Thomas C, McKnight C, Itkin Z, Chen L, Kazandijian D, Zhang J, Michalowski AM, Simmons JK, Keats J, Thomas CJ, Mock BA. Drug combinations identified by high-throughput screening promote cell cycle transition and upregulate Smad pathways in myeloma. Cancer Lett. 2023 Aug 1;568:216284. doi: 10.1016/j.canlet.2023.216284. Epub 2023 Jun 24. PMID: 37356470; PMCID: PMC10408729.
SEQUENCE No. (e.g., 1, 2, 3, etc.); […] (e.g., Cells, Incubation, Reagent, etc.); VALUE and DESCRIPTION.
1; Cells; 5 uL; white, solid bottom 1536-well Greiner assay plate.
2; Compounds; 23 nL; Kalypsis pin tool (Wako USA) equipped with a 1536-well pin head to transfer to the assay plates.
3; Incubation; 48 hours; 37C incubation.
4; Reagent;5uL; CellTiter Glo (Promega).
5; Detector; 425V; Luminescence; Viewlux PerkinElmer.
NOTES (numbers refer to Sequence numbers above)
1. The cell-based screening methods employed in this study were like those previously published. Briefly, the corresponding myeloma cell lines were screened in 1,536-well plates with 500 cells, 5-uL per well for inhibition of cell viability (assessed by measuring ATP levels with CellTiterGlo).
2. NCATS MIPE 4.0 library of approved and investigational drugs were added using the Kalypsis pin tool. Wells treated with DMSO only for 100% viability and media only for 0% viability were used as controls.
3. The assay plates were covered and incubated for 48 hours in a 37C, 5% CO2 incubator with controlled humidity.
4. After 48 hours, CellTilter-GloTM luminescent substrate mix (Promega) reagent was added to the assay plate and plates we incubated for 5 min at room temperature.
5. Signal was measured as median relative luminescence units on a ViewLux (PerkinElmer) multiplate reader.
[1] Heske CM, Davis MI, Baumgart JT, Wilson K, Gormally MV, Chen L, Zhang X, Ceribelli M, Duveau DY, Guha R, Ferrer M, Arnaldez FI, Ji J, Tran HL, Zhang Y, Mendoza A, Helman LJ, Thomas CJ. Matrix Screen Identifies Synergistic Combination of PARP Inhibitors and Nicotinamide Phosphoribosyltransferase (NAMPT) Inhibitors in Ewing Sarcoma. Clin Cancer Res. 2017 Dec 1;23(23):7301-7311. doi: 10.1158/1078-0432.CCR-17-1121. Epub 2017 Sep 12. PMID: 28899971; PMCID: PMC6636827.
Potency is the fitted concentration of half-maximal effect.

Compound | viability (% of control) | Potency
Cc1noc(-c2ccc(CSCCC(=O)O)cc2)c1NC(=O)OC(C)c1ccccc1Cl (stereo not given) | 113% (inactive) | –
C=Cc1c(C)c2cc3nc(cc4[nH]c(cc5nc(cc1[nH]2)C(C)=C5CCC(=O)O)c(CCC(=O)OC)c4C)[C@@]1(C)C3=CC=C(C(=O)OC)[C@H]1C(=O)OC | – | 1.05 µM (active)
O=C(CN1C(=O)C2(CCCC2)NC[C@H]1c1cc(F)cc(F)c1)Nc1ccc2c(c1)C[C@@]1(C2)C(=O)Nc2ncccc21 | 74.7% (inactive) | –
Oc1cc(-c2nc(-c3ccccc3)[nH]c2-c2ccncc2)ccc1Cl | 89.1% (inactive) | –
CN(C)CCN1C(=O)c2cccc3cc(N)cc(c23)C1=O | – | 20.9 µM (active)
CCS(=O)(=O)Nc1ccc2[nH]c(O)c(C(=Nc3ccc(CN4CCCCC4)cc3)c3ccccc3)c2c1 | – | 7.43 µM (active)
O=c1c(O)c(-c2ccc(O)c(O)c2)oc2cc(O)ccc12 | – | 23.5 µM (active)
CC(C)C[C@H](NC(=O)CNC(=O)c1cc(Cl)ccc1Cl)B1OC(=O)CC(CC(=O)O)(C(=O)O)O1 (stereo not given in full) | – | 0.0743 µM (active)
O=C1c2cccc(O)c2C(=O)c2c(O)cc(CO)cc21 | – | 16.6 µM (active)
COC(=O)[C@H](CCCN=C(N)N)NS(=O)(=O)c1ccc(C)cc1 | 97.3% (inactive) | –
C[C@H](NCc1ccc2c(c1)nc(NC(=O)c1ccc(-c3cn[nH]c3)s1)n2CCc1ccccc1)C(C)(C)C | – | 1.05 µM (active)
O=C1CSC(=O)N1C(CCc1ccncc1)COc1ccc(-c2cccc([N+](=O)[O-])c2)cc1 (stereo not given) | – | 5.9 µM (active)
CCOc1cc2c(c(F)c1OCC)C(=N)N(CC(=O)c1cc(N3CCOCC3)c(OC)c(C(C)(C)C)c1)C2 | – | 16.6 µM (active)
CC(C=CC(=O)NO)=C[C@@H](C)C(=O)c1ccc(N(C)C)cc1 | – | 0.372 µM (active)
CCCNC(=O)[C@H]1O[C@H]1C(=O)N[C@H](C(=O)N1CCC[C@@H]1C(=O)OC)C(C)CC (stereo not given in full) | – | 14.8 µM (active)
COc1cc(O)c2c(c1)C1OC1C[C@H](O)[C@H](O)C(=O)C=CC[C@H](C)OC2=O (stereo not given in full) | – | 5.26 µM (active)
CCOC(=O)C=C[C@H](C[C@@H]1CCNC1=O)NC(=O)[C@@H](CC(=O)[C@@H](NC(=O)c1cc(C)on1)C(C)C)Cc1ccc(F)cc1 | 99.1% (inactive) | –
CCC(C=C[C@@H]1OC(=O)C=C[C@H]1C)=C[C@H](C)CC=CC(C)=C[C@@H](C)C(=O)[C@@H](C)[C@H](O)[C@@H](C)CC(C)=CC(=O)O | – | 0.0277 µM (active)
C[C@]12C=CC(=O)N[C@@H]1CC[C@H]1[C@H]3CC[C@@H](C(=O)Nc4cc(C(F)(F)F)ccc4C(F)(F)F)[C@@]3(C)CC[C@@H]12 | 84.1% (inactive) | –
Cc1cncc2cccc(S(=O)(=O)N3CCCN(C(=O)CN)C[C@@H]3C)c12 | 81.3% (inactive) | –

Compound | viability (% of control) | Potency
C#C[C@]1(O)CC[C@@H]2[C@@H]3CCC4=CC(=O)CC[C@@H]4[C@H]3CC[C@@]21CC | 100% (inactive) | –
CC(C)N(CC[C@H](c1ccccc1)c1cc(CO)ccc1O)C(C)C | 92% (inactive) | –
CC(C)N1[N]C(=C2C=c3cc(O)ccc3=N2)c2c(N)ncnc21 | – | 0.0026 µM (active)
C[C@H]1C[C@H]2[C@@H]3CCC4=CC(=O)C=C[C@]4(C)[C@@H]3C(=O)C[C@]2(C)[C@@]1(O)C(=O)CO | 104% (inactive) | –
C[C@@H](NCc1cc2ccccc2[nH]1)c1cccc2ccccc12 | 111% (inactive) | –
C=CC(=O)N1CCc2ccc(-n3c(=O)ccc4cnc5ccc(-c6cnn(C)c6)cc5c43)cc21 | – | 1.48 µM (active)
Cn1cc(-c2ccc3ncc(Cc4ccc5ncccc5c4)n3n2)cn1 | 90.7% (inactive) | –
CN(C)CC[C@H](c1ccc(Cl)cc1)c1ccccn1 | 113% (inactive) | –
Cc1ccccc1C(=O)Nc1ccc(C(=O)N2CCCC(O)c3cc(Cl)ccc32)c(C)c1 (stereo not given) | – | 18.7 µM (active)
CCN(CC)Cc1ccc2cc(COC(=O)Nc3ccc(C(=O)NO)cc3)ccc2c1 | – | 0.935 µM (active)
O=C(O)[C@H](CC(=O)N1C[C@@H]2CCCC[C@H]2C1)Cc1ccccc1 | 106% (inactive) | –
CCC[C@@H](C=O)NC(=O)[C@H](CC(C)C)NC(=O)[C@H](CC(C)C)NC(=O)OCc1ccccc1 (Cbz-Leu-Leu-[Nva]-aldehyde) | – | 1.32 µM (active)
COC1=C2C[C@@H](C)C[C@H](OC)[C@@H](O)[C@@H](C)C=C(C)[C@H](OC(N)=O)[C@@H](OC)C=CC=C(C)C(=O)NC(=CC1=O)C2=O | – | 1.18 µM (active)
OCc1ccccc1O[C@@H]1O[C@H](CO)[C@H](O)[C@H](O)[C@H]1O | 121% (inactive) | –
CN1[C@H]2CC(OC(=O)[C@@H](CO)c3ccccc3)C[C@H]1[C@H]1O[C@H]12 (stereo not given in full) | 112% [at 23.2 µM] (inactive) | –
Cc1ccc2nc(NCCN)c3ncc(C)n3c2c1 | – | 2.64 µM (active)
Oc1ccc(-c2ccc(-c3cc(Nc4cccc(CNC5CC5)c4)n[nH]3)cc2)c(O)c1 | – | 2.64 µM (active)
CS(=O)(=O)N1CCc2c(-c3cnc(N)nc3)nc(N3CCOCC3)nc21 | – | 0.0332 µM (active)
CCCNS(=O)(=O)Nc1ncnc(OCCOc2ncc(Br)cn2)c1-c1ccc(Br)cc1 | 132% (inactive) | –
C=CCNc1c(O)cc2c(O)c1C[C@@H](C)C[C@H](OC)[C@@H](O)[C@@H](C)C=C(C)[C@H](OC(N)=O)[C@@H](OC)C=CC=C(C)C(=O)N2 | – | 1.87 µM (active)
